GDH-TPI counter: inhibits GDH-TPI coupling enzymes, artifact for Mtb FBA screen; GDH-TPI coupled enzyme counterscreen, NADH absorbance; inhibition, % at 4.8 µM; hit rate 1.2% among 360,000; AID 588335; in the data active = inhibition above about 30%
BoNT A protease: BoNT A light chain protease inhibition; hit rate 0.17% among 360,000; multiplex microsphere protease substrate cleavage, flow cytometry; inhibition, % at 10 µM; AID 588499
BoNT F protease: inhibitors of Botulinum neurotoxin F light chain protease; Multiplex microsphere protease cleavage assay, flow cytometry; inhibition, % at 10 µM; hit rate 0.22% among 360,000; AID 588497; in the data active = inhibition above about 35%, passing the limit was not always enough; inconclusive = no clear call, values can overlap the other calls
Mtb FBA inh: Mtb fructose-bisphosphate aldolase inhibition; P9WQA3; purified M. tuberculosis FBA, fluorescence read-out; inhibition, % at 1 µM; hit rate 2.3% among 360,000; in the data active = inhibition above about 27%
Autofluor counter: compound fluorescence in toxin protease inhibitor counterscreen | compound autofluorescence counterscreen, microsphere flow cytometry; stronger effect = higher value | fluorescence intensity (concentration not given with the values) | hit rate 3.1% among 360,000; in the data active = fluorescence intensity above about 16000; inconclusive = no clear call, values can overlap the other calls
Anthrax LF inh2: inhibitors of Bacillus anthracis lethal factor protease. inhibition, % at 10 µM. hit rate 0.12% among 360,000. AID 588501. multiplex microsphere protease cleavage assay, LF. P15917
Each line names hits and unclear results; the compound was inactive in the other large screens. Most compounds without a hit are left out; they make up all but 6.6% or so of the library. Cut-off read from the data, not from the text of the source, unless noted: active = inhibition above about 30%; inconclusive = no clear call, values can overlap the other calls; inactive = below that.

N#Cc1c(N)sc2c1CCCCCC2	Autofluor counter 24025
Cc1ccccc1CN(C)C(=O)c1ccc2ccccc2n1	none
CCOc1ccc(NC(=O)NCC2CCN(c3ccc(OC)cc3)C2)cc1 (stereo unspecified)	GDH-TPI counter 33
Cc1ccc(CNC(=O)C2CCN(S(=O)(=O)c3c(C)noc3/C=C/c3ccco3)CC2)cc1	GDH-TPI counter 37
Cc1ccc(C)c(NC(=O)Cn2nnc(-c3ccc(N4CCOCC4)cc3)n2)c1	none
CC1(C)NC(=O)N(CC(O)CN2C(=O)NC(C)(C)C2=O)C1=O	Autofluor counter 23204
Cc1ccc(C2CC2c2n[nH]c(=S)n2-c2ccc(C)cc2)cc1 (stereo unspecified)	BoNT A protease inconclusive, Autofluor counter 24709
CCOC(=O)c1c(NC(=O)CCN2C(=O)c3ccccc3C2=O)sc(C(=O)OC(C)C)c1C	BoNT A protease inconclusive, Autofluor counter 17126
COc1ccccc1NC(=O)CSc1nnc(-c2ccco2)n1N	none
CCOC(=O)C1CCN(Cc2c(F)cccc2Cl)CC1	Autofluor counter 25112
Cn1cc(Cc2ccc(C(=O)N3CCOCC3)cn2)c2ccccc21	none
Cc1ccc([C@@]2(OC(=O)c3ccccc3)C(=O)N(C(=O)OC(C)(C)C)c3ccccc32)cc1	none (no result: GDH-TPI counter, Mtb FBA inh)
NC(Cc1ccccc1)c1csc(Nc2nccc(C(F)(F)F)n2)n1 (stereo unspecified)	none
COc1ccc(/C=N/NC(=O)c2cc(C34CC5CC(CC(C5)C3)C4)[nH]n2)cc1OC	BoNT F protease 40
CC(=O)c1ccc(OC2(C)CCN(Cc3csc4ccccc34)C2)cc1 (stereo unspecified)	none
Cc1ccc(S(=O)(=O)NC(C(=O)Oc2ccc3ccc(=O)oc3c2)c2ccccc2)cc1 (stereo unspecified)	Mtb FBA inh active
Cc1ccc(NC(=S)/C(C#N)=C2/Nc3ccccc3S2)cc1	none
CCn1c(NC(=O)c2ccc(F)cc2)c2ccccc2nc1=O	Autofluor counter 19832
O=C(O)c1cccnc1SC1CC(=O)N(CCc2ccccc2)C1=O (stereo unspecified)	Autofluor counter 24601
Cc1cc(N2CCN(c3ccccc3)CC2)nc(-c2ccccc2)n1	none
CC(=O)Nc1ccc2c(COC(=O)[C@H](C)N3C(=O)C4CCCCC4C3=O)cc(=O)oc2c1 (stereo partly specified)	GDH-TPI counter 32, Mtb FBA inh active
O=C(O)CCN1C(=O)NC2(CCCC2)C1=O	none
Cc1cc2ccccc2nc1SCC(=O)Nc1nc(-c2ccccc2)cs1	Autofluor counter 16277
Cc1cc(C)c2nc(-c3ccccn3)cc(C(=O)Nn3cnnc3)c2c1	none
COc1cc(CNn2cnnc2)ccc1OCC(=O)NC1CCCCC1	Autofluor counter 24056
O=S(=O)(NCCc1ccncc1)c1ccc(Br)cc1	Autofluor counter 22923
Cc1ccc(CN2CCN(/N=C/c3ccc(O)c(O)c3)CC2)cc1	none
CCOC(=O)Cn1nc(C)c(NC(=O)c2ccc(Cl)c([N+](=O)[O-])c2)c1C	none
COc1ccc(-n2ccc(=O)c(C(=O)Nc3ccc(S(=O)(=O)Nc4nccs4)cc3)n2)cc1	GDH-TPI counter 39.9
CCCCNC(=O)Nc1nnc(-c2ccccc2)o1	none
CCCn1c(C)nc2c(c1=O)c1nc3ccccc3nc1n2CCC1=CCCCC1	Mtb FBA inh 91
Cc1ccc(NC(=O)COC(=O)c2cccc(C)c2[N+](=O)[O-])cc1S(=O)(=O)N1CCCCC1	Autofluor counter inconclusive
OCCN(Cc1ccccc1)Cc1ccccc1Cl	BoNT A protease inconclusive, Autofluor counter 23592
O=C(CSc1nnc(SCc2cccc3ccccc23)s1)c1ccc2c(c1)OCO2	Autofluor counter 19293
Cn1c(=O)c2c(ncn2CC(=O)OCC(=O)NC2CCCc3ccccc32)n(C)c1=O (stereo unspecified)	BoNT A protease inconclusive, Autofluor counter 22870
O=C1NC2(CCCC2)N=C1c1ccc(Cl)cc1	Autofluor counter 23960
Cc1scc(C(=O)N2CCN(S(C)(=O)=O)CC2)c1-c1ccccc1	BoNT A protease inconclusive, Autofluor counter 24362
COCCNC(=O)C1(C)CCCN(CCS(=O)(=O)c2ccc(C)cc2)C1 (stereo unspecified)	none
COc1ccc(C(OC(=O)c2c(C)noc2C)C(=O)NC2CCCC2)cc1 (stereo unspecified)	Autofluor counter 19678
CCOCCCn1c(=NC(C)=O)c(C#N)cc2c(=O)n3ccccc3nc21	BoNT F protease inconclusive, Mtb FBA inh active
CCN(CC)C(=O)c1csc(Nc2ccc(C)cc2)n1	none
COc1ccc(N(CC(=O)Nc2ccc(S(=O)(=O)N3CCCCC3)cc2)S(C)(=O)=O)cc1OC	BoNT A protease inconclusive, Autofluor counter 19464
COc1ccc(CN2CCC(CO)(Cc3cccc(C(F)(F)F)c3)CC2)cc1Cn1cccn1	none
N#Cc1c(C(F)(F)F)cc(-c2cccs2)nc1SCC(=O)O	GDH-TPI counter 37
CC(=O)C(C(c1ccccc1)N1CCCc2ccccc21)N1CCOCC1 (stereo unspecified)	none
O=C(COc1ccc(S(=O)(=O)N2CCOCC2)cc1)Nc1ccccc1Cl	none
CCc1cc(=O)oc2c3c(cc(OCC(=O)NCCN4CCOCC4)c12)OC(C)(C)CC3	Mtb FBA inh 175.8
CCN1CCc2nc(NC(=O)c3ccccc3)sc2C1	GDH-TPI counter 33, Autofluor counter 18645
O=C1N=C(N2CCCCC2)SC1=C1CCCC1	none
CCN(CC)c1ccc(NC(=O)COc2ccc(C#N)cc2)cc1S(=O)(=O)Nc1ccc(OC)cc1	none
CCOc1ccc(NC(=O)CN(C)C(=O)c2cccc(S(=O)(=O)N3CCN(C)CC3)c2)cc1OCC	none
CC1=C(C(=O)Nc2ccccc2)C(c2cccc([N+](=O)[O-])c2)Nc2nc3ccccc3n21 (stereo unspecified)	Autofluor counter 23880
Cc1ccn(CC(=O)O)c(=O)c1	BoNT A protease inconclusive, Autofluor counter 22082
COc1ccccc1C(=O)N/C(=C\c1cn(C)c2ccccc12)C(=O)NCCCN1CCOCC1	GDH-TPI counter 36
O=C(NCc1ccccc1C(F)(F)F)C1CCC(=O)N(CCCc2ccccc2)C1 (stereo unspecified)	Autofluor counter inconclusive
CCc1nc2c(OCc3cc(Cl)cc(Cl)c3)cccn2c1N(C)C(=O)c1ccccc1F	none
COc1cc(Cl)c(C)cc1NC(=O)c1cc(S(=O)(=O)N(C)C)ccc1N1CCCC1	none
O=C(Nc1cnn(Cc2ccc(Cl)cc2Cl)c1)c1cc(-c2cccs2)on1	none
O=C(c1cc2nc(-c3ccccc3)cc(C(F)(F)F)n2n1)N1CCOCC1	Autofluor counter 21930
Fc1ccc2nc(Nc3nc4c(F)cc(F)cc4s3)sc2c1	none
CCOCCCNC(=O)c1cc2c(=O)n3cccc(C)c3nc2n1C	none
CC(=O)Nc1sc(N/N=C/c2ccc(C)cc2)nc1-c1ccc(C)cc1	BoNT F protease inconclusive
CC(Oc1ccc(Cl)cc1Cl)C(=O)NC1CCSC1=O (stereo unspecified)	Autofluor counter 22259
Cc1ccc(NC(=O)C2CCCN(S(=O)(=O)c3c(C)noc3C)C2)c(Br)c1 (stereo unspecified)	none
COc1ccccc1OCCN1C(=O)S/C(=C\c2ccco2)C1=O	GDH-TPI counter 34
CCCCn1cnc2c1c(=O)n(C)c(=O)n2C	Autofluor counter 23846
COCCn1c(=NC(=O)c2cccs2)sc2cc(NC(C)=O)ccc21	GDH-TPI counter 45
